# Source: PubChem
# Tgondii IFNg: blocks Toxoplasma gondii growth in the presence of IFN-gamma | Toxoplasma gondii growth in IFN-gamma-treated host cells; hits give low values | activity change, negative = inhibition, % (concentration not given with the values) | 3.8% of 69,000 active; in the data active = activity change below about -70%, passing the limit was not always enough;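 note: host cells are HeLa cells infected with Toxoplasma gondii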
# * hit, by the source's call; ! = repeats disagree. The full list was thinned out, with hits kept by preference.
SMILES,Tgondii IFNg
CC(C)CCN1C[C@]23CN(C(=O)COc4ccccc4)C[C@@H](C[C@H]2S1(=O)=O)O3,-6
COc1ccc(-c2sncc2-c2ccccc2)cc1,-109*
Cc1oc(-c2ccc(C(=O)NCCc3cccs3)cc2)nc1CN1CCc2ccccc21,-89*
COc1cccc(-c2cc(CNC(=O)c3cc4n(n3)CCCN(C)C4)on2)c1,-5
Clc1ccc(SCc2nn[nH]n2)cc1,-4
CC(C)CCN1Cc2c(C(=O)Nc3cccc(F)c3)ncn2-c2ccccc2S1(=O)=O,-83*
CC(C)c1nccn1C(C)C(=O)N1CCc2[nH]nc(-c3cccc(F)c3)c2C1 (stereo not drawn),-53
COc1cc(C)c(S(=O)(=O)N(C)Cc2nnc(-c3ccccc3)o2)cc1C(C)C,8
Cc1ncc(-c2ccccn2)c(CN(C)S(=O)(=O)c2ccc3c(c2)oc(=O)n3C)n1,34
CC(C)c1nn(C)c2c1C(c1nc(-c3ccc(Cl)cc3)no1)CC(=O)N2 (stereo not drawn),-85*
C=CCN1C(=O)COC2(CCN(Cc3cnn(C)c3)CC2)C1C (stereo not drawn),-78*
CN(C)c1cc(Nc2ccccc2)c2c(=O)n(C)c(=O)n(C)c2n1,-84*
CN(CCNc1nc(-c2ccc(Cl)cc2)nc2ccccc12)C1CCCCC1,-77
CCOc1ccc(-c2nc3c(s2)CN(C(=O)Nc2ccccc2CC)CC3)cc1,-4
CCn1c(CC2CCNCC2)nn(CC2CC(c3ccccc3)=NO2)c1=O (stereo not drawn),-3
O=C(Nc1ccc(Oc2c(F)c(F)c(F)c(F)c2F)cc1)OC1CCN2Cc3ccccc3N=C12 (stereo not drawn),-99*
COc1ccc(-c2nc(Cn3ccn4nc(-c5cccs5)cc4c3=O)c(C)o2)cc1,3
Cc1ccc(NC(=O)c2cc(-c3cnc(N4CCCC4)nc3)cn2CC2CC2)cn1,-22
CC(Cc1ccccn1)NC(=O)c1cc(-c2ccccc2F)no1 (stereo not drawn),91
Cc1onc(-c2ccc(Cl)cc2)c1C(=O)Nc1nc(C(C)C)cs1,-2
CC(C)(C)c1ccc(C23OC(=O)C4(CCCC4)C2OC(=O)C32CCCC2)cc1 (stereo not drawn),-73*
Cc1oc(-c2ccccc2)nc1CSc1nc2c(=O)[nH]cnc2n1C,-12
CN(C)c1cccc(C(=O)N2CCc3c([nH]c4ccccc34)C2c2ccc(F)cc2)c1 (stereo not drawn),-94*
Cc1ccccc1NC(=O)N1CC[C@@H]2Oc3ccccc3S(=O)(=O)N(C)[C@@H]2CC1,-3
O=C(Cn1ncc2c(N3CCCCC3)ncnc21)NC1CCN(Cc2ccccc2)CC1,-7
SMILES,Tgondii IFNg
C#C[C@]1(O)CC[C@@H]2C3[C@H](C)CC4=C(CCC(=O)C4)[C@H]3CC[C@@]21C (stereo partly drawn),3
Cc1cccc(OCC(=O)NCCc2csc(-c3cccc(F)c3)n2)c1,26
O=C1Cc2cc(-c3ccc4c(c3)OCO4)ccc2N1,-75*
CCOc1ccccc1C(=O)N1CCC(c2nc(C(=O)N3CCCC3)c(C)o2)CC1,-53
CC(C)n1cnc2c(NCc3ccccc3)nc(NCCCO)nc21,-5
Cc1nc2ccc(C(=O)N3CCC(c4nc(-c5ncccn5)no4)C3)cc2s1 (stereo not drawn),8
CC1N(CC2CC2)C(=O)COC12CCN(C(=O)c1ccc[nH]1)CC2 (stereo not drawn),10
O=C1NCc2c1c1c3ccccc3[nH]c1c1[nH]c3ccccc3c21,1
O=C(c1ccc(-c2ncn[nH]2)cc1)N1CCCC(Nc2ccc(F)cc2)C1 (stereo not drawn),5
COc1ccc(Cc2nnc3sc(Cc4ccccc4)nn23)cc1,30
CN(C)C/C=C/C(=O)Nc1cc2c(Nc3ccc(F)c(Cl)c3)ncnc2cc1O[C@H]1CCOC1,-75*
CCCN1C(=O)CCc2cc(NC(C)=O)ccc21,30
Fc1cnc(NC2COC3(CCCN(CC4CCOCC4)C3)C2)nc1 (stereo not drawn),-2
CCC(=O)N1CCc2c([nH]c3ccccc23)C12C(=O)Nc1ccc(Br)cc12 (stereo not drawn),-48
c1ccn2c(C3CCN(Cc4cc5n(n4)CCCNC5)CC3)nnc2c1,4
CN(C)C(=O)CC1CC2(CCN(Cc3cnn(C)c3)CC2)Oc2ccccc21 (stereo not drawn),6
CC(=O)Nc1ccc(OCc2ncc(C(F)(F)F)cc2Cl)cc1,-44
CCc1nc(OCC(=O)NCc2ccc(F)cc2)c2ccccc2n1,-1
Cc1ccsc1[C@@H]1CCN(C(=O)c2ccc(-n3cnnc3)cc2)C[C@H]1O,-81*
COCCN(C)c1nc(C2CCN(C(=O)c3ccco3)CC2)cc2c1ncn2C,-13
O=c1[nH]c(=O)n([C@H]2C[C@H](O)[C@@H](CO)O2)cc1F,-94*
CN(Cc1ccccc1-n1cccn1)C(=O)c1cnn2ccn(C)c12,-1
O=C(Cn1c(=O)cc(C(=O)N2CCCC2)c2ccccc21)Nc1ccc2c(c1)OCO2,-32
O=C1CC(Sc2ccc(Cl)cc2)C(=O)N1c1cc(F)c(Br)cc1F (stereo not drawn),-85*
CCN1c2cc(C)ccc2-n2cccc2C12CCN(C(=O)Nc1ccc(C)cc1Cl)CC2,107
SMILES,Tgondii IFNg
CCNC(=O)C1(Cc2ccc(-c3cccnc3)cc2)CCN(C(=O)c2ccccc2)C1 (stereo not drawn),-4
CCCSCCCNc1nc(-c2nnc(-c3ccc(C)cc3)o2)nc2ccccc12,-26
O=C(Nc1cnn(Cc2cccc(F)c2)c1)C1OCCc2ccccc21 (stereo not drawn),-97*
COc1cc(OC2CCN(C)CC2)ccc1Nc1ncc2c(n1)n(C1CCCC1)c(=O)n2C,-59
O=C(C1CCS(=O)(=O)CC1)N1CCC(c2ccnc(-c3ccccc3)c2)C1 (stereo not drawn),-5
CC(=O)c1ccc2c(c1)N(CCCN1CCN(CCO)CC1)c1ccccc1S2,28
CN(C)CC(=O)NCCC1CCCCN1 (stereo not drawn),-5
CC(c1cccs1)N(C)C(=O)c1ccc2sc(N)nc2c1 (stereo not drawn),1
COc1ccc(OS(=O)(=O)c2sc3ccc(Cl)cc3c2C)cc1,-104*
CN(C)c1ccc(C(=O)C(F)(F)F)cc1,1
Cc1nccc2[nH]c(=O)ccc12,10
Cc1ccc(Nc2cc(C)nc3c(C)cccc23)cc1,-59
CC1=C(C(=O)Nc2cccc(Cl)c2C)C2(CCN(C(C)C)CC2)OC1=O,13
COc1cc(NC(C)CCCN)c2ncccc2c1 (stereo not drawn),28
CC(c1ccc(-c2ccc3c(c2)OCO3)cc1)N1CCOCC1 (stereo not drawn),90
COCC(=O)N1CCC2C(C[C@@H](Cn3cncn3)N2C(C)=O)C1 (stereo partly drawn),1
COc1ccccc1-n1cc(-c2ccnc(NCCc3cnccn3)n2)cn1,-28
O=C(N(Cc1nc2ccccc2c(=O)[nH]1)Cc1cccs1)C12CC3CC(CC(C3)C1)C2,-41
CSc1ccc(C2c3[nH]c4ccccc4c3CCN2C(=O)CCC2CCCC2)cc1 (stereo not drawn),-122*
Cc1cc(C(F)(F)F)nc(C2COCCN2)n1 (stereo not drawn),33
